An excerpt weighted towards active compounds, which were near 4% of everything screened.
Gli-Sufu block = Gli-Sufu pathway antagonists, primary screen, luciferase luminescence, Sufu-KO-LIGHT cells, uHTS | inhibition, % at 5 µM | Sufu-KO-LIGHT fibroblasts, Gli luciferase reporter luminescence | 340,000 compounds, 0.74% hits;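 active = inhibition above about 55%, limit read from the data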;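 note: 0% = DMSO-treated cells and 100% = wells with medium but no cells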
Jurkat NFkB inh = inhibitors of induced NF-kB luciferase reporter, primary screen, TCR NF-kB activation inhibitor project, cell-based, luminescence, uHTS | Jurkat, PMA/ionomycin-induced NF-kB luciferase reporter | inhibition, % at 4 µM | 330,000 compounds, 0.53% hits | AID 435003, 2010; in the data active = inhibition above about 50%
Beta cell apopt = inhibitors of cytokine-induced beta cell apoptosis, primary screen, luminescence; INS-1E cytokine-induced death, ATP luminescence, 48 h; percent of positive-control rescue, neutral wells zero; protection from apoptosis, % (concentration not given with the values); 300,000 compounds, 0.8% hits; AID 435005, 2010;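 active = Every replicate reaches about 75%, or at least half do and their mean reaches it too, limit read from the data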;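 note: 0% = cytokine-treated negative control wells and 100% = positive control rescue; higher means more ATP so stronger rescue from cytokine killing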
697 NFkB inh = inhibitors of PMA/ionomycin-induced NF-kB reporter, 697 cells, primary screen, B-cell NF-kB inhibitor project, cell-based, luminescence, uHTS; inhibition, % at 4 µM; AID 435022, 2010; 697 B-cell NF-kB luciferase reporter, 16 h; 330,000 compounds, 0.33% hits; in the data active = inhibition above about 35%
Mdm2-MdmX inh = inhibitors of human Mdm2-MdmX association, primary screen, cell-based, luminescence, split luciferase, SaOS-2, uHTS; inhibition, % at 8 µM; AID 485346, 2010; Protein Mdm4 (Homo sapiens) + E3 ubiquitin-protein ligase Mdm2 (Homo sapiens), …; 330,000 compounds, 3% hits; SaOS-2 split-luciferase Mdm2/MdmX complementation;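 active = inhibition of at least 50% at 8 µM in the primary screen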
Target sequence (O15151 whole entry, looked up): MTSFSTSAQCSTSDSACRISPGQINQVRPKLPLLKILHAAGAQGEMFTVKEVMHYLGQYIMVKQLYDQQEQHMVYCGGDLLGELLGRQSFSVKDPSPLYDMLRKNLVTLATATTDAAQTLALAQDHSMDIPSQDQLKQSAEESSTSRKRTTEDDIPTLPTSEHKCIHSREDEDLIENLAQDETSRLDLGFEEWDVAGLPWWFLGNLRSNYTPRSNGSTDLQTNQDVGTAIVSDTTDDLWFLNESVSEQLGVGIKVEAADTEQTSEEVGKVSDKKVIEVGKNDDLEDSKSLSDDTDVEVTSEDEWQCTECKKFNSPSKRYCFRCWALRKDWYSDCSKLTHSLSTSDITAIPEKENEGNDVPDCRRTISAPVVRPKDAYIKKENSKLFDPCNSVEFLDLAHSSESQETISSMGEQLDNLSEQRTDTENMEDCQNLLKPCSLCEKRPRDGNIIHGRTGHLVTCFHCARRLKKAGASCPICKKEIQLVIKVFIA
Target sequence (Q00987 whole entry, looked up): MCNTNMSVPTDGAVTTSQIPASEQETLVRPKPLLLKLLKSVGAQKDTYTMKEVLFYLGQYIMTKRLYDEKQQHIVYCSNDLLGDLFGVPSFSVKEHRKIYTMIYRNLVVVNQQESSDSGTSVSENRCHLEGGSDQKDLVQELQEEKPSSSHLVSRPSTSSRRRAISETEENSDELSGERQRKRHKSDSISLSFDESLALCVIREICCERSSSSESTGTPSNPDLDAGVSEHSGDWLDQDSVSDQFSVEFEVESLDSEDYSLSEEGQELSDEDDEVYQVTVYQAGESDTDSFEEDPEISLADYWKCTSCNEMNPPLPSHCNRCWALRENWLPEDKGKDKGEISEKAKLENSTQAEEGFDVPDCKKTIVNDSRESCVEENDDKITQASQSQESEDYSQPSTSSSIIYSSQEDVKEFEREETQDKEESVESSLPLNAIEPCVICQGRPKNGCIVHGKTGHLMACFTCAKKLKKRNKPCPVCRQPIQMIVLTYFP
Mdm2-MdmX conf = Mdm2-MdmX complex disruptors, retested hits, confirmation, luminescence, single concentration. shares compounds with Mdm2-MdmX inh. inhibition, % at 8 µM. AID 489028, 2010. 10,000 compounds, 55% hits. Mdm2-MdmX binding, luminescent assay; in the data active = inhibition above about 40%
FLuc counter = full-length luciferase signal inhibition, confirmation, counter-screen for Mdm2/MdmX interaction inhibitor project, cell-based, single concentration, SaOS-2 | shares compounds with Mdm2-MdmX inh | SaOS-2 full-length luciferase counterscreen, luminescence | inhibition, % at 8 µM | 6,200 compounds, 77% hits | AID 504607, 2011;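 active = mean inhibition at 8 µM reaching about 37%, which flags the compound as non-specific, limit read from the data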;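 note: p53-null SaOS-2 cells with luciferase driven by a doxycycline-inducible promoter; compound on cells about two nights before reading with doxycycline added after day one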
An asterisk follows results filed as active; x = no result shown.

SMILES	Gli-Sufu block	Jurkat NFkB inh	Beta cell apopt	697 NFkB inh	Mdm2-MdmX inh	Mdm2-MdmX conf	FLuc counter
CC1Cc2ccccc2N1CC(=O)Nc1ccc2c(c1)OCCCO2 (centres undefined)	4	-8	-2	-8	-14	x	x
O=S(Cc1ccc(Br)cc1)Cc1nnc(SCc2c(F)cccc2Cl)n1-c1ccccc1 (centres undefined)	33	30	35	-34	26	x	x
Cc1ccc(-n2nnnc2SCC(=O)Nc2nc(-c3ccc(F)cc3)cs2)cc1C	2	16	1	14	65*	39	47*
CCNC(=O)c1c(O)c2ccccc2[nH]c1=O	-1	-13	-14	-32	76*	53*	76*
O=C(NCCS(=O)(=O)N1CCN(c2ccccc2)CC1)c1cccc(F)c1	-10	2	4	10	22	x	x
Cc1ccc(NC(=O)c2ccc(Nc3c([N+](=O)[O-])cc([N+](=O)[O-])cc3[N+](=O)[O-])cc2)cc1	-7	-18	67	-65	79*	8	x
CC(C)COc1ccc(C(=O)Nc2sc3c(c2C(=O)O)CC(C)(C)OC3)cc1	-4	-1	-6	-2	51*	47*	82*
COc1ccc(NC(=O)c2oc3ccccc3c2NC(=O)COc2ccccc2OC)c(OC)c1	10	10	9	5	70*	-5	x
O=C(CCCN1C(=O)c2ccccc2C1=O)NCCc1ccc(OC(F)F)cc1	-7	1	-8	10	7	x	x
COc1ccc(-c2coc3cc4oc(=O)cc(C)c4cc23)cc1F	9	36	12	-13	71*	46*	105*
CCc1cccc(CC)c1NC(=S)NCCc1c(C)[nH]c2ccc(C)cc12	9	11	42	1	71*	51*	54*
CCOC(=O)c1c(NC(=O)Cc2cccs2)sc(C(=O)NC2CCCCC2)c1C	-39	-39	29	-42	66*	14	x
Cc1ccc(C2=NN(C(=O)CCl)C(c3ccco3)C2)o1 (centres undefined)	5	-1	x	8	100*	99*	58*
COc1ccc(S(=O)(=O)c2cnc3ccccc3n2)cc1	6	5	2	-1	36	x	x
CCOC(=O)c1c(NC(=O)COC(=O)Cc2c[nH]c3ccccc23)sc(C(=O)N(C)C)c1C	1	2	3	-2	2	x	x
Cc1ccc(S(=O)(=O)N2c3ccccc3OCC2c2ccccc2)cc1 (centres undefined)	1	6	-2	-20	56*	58*	55*
CCC1(C)NC(=O)N(CC(=O)Nc2cc(C)on2)C1=O (centres undefined)	-2	0	0	-1	11	x	x
CN(C)S(=O)(=O)n1cc(/C=C(\NC(=O)c2ccccc2F)C(=O)NCCCN2CCOCC2)c2ccccc21	9	3	0	-13	24	x	x
CC1CCN(Cc2c(O)ccc3c(=O)c(-c4nc5ccccc5s4)c(N)oc23)CC1	12	-14	2	-27	51*	22	x
N=c1c2c(-c3ccccc3)c(-c3ccccc3)n(Cc3ccco3)c2ncn1Cc1ccco1	-88	8	68	-89	98*	46*	31
Cc1ccccc1NS(=O)(=O)c1ccc2c3c(cccc13)C(=O)N2C	22	-11	x	31	53*	49*	100*
COc1ccc(/C(N)=N/OC(=O)Cc2ccc(C)cc2)cc1OC	-4	6	-2	-4	-56	x	x
O=C(Nc1ccc2nc3n(c(=O)c2c1)CCCC3)c1cccc([N+](=O)[O-])c1	-21	-25	2	6	-25	x	x
O=C(c1ccccc1)N1CCN(c2ncnc3sc4c(c23)CCC4)CC1	42	6	25	-35	27	x	x
COc1ccc(/C=C2\SC(=S)N(CCCCCC(=O)Nc3cc(C)on3)C2=O)cc1OC	2	13	6	17	66*	13	x
SMILES	Gli-Sufu block	Jurkat NFkB inh	Beta cell apopt	697 NFkB inh	Mdm2-MdmX inh	Mdm2-MdmX conf	FLuc counter
COc1ccc(-c2oc3ncnc(NCCCN4CCOCC4)c3c2-c2ccc(OC)cc2)cc1	5	10	0	2	60*	31	x
Cc1cc(C)c2nc(N3CCC(C(=O)NCCCN4CCCCC4)CC3)sc2c1	10	-8	7	-11	84*	43*	46*
COc1c(Cl)cc(Cl)cc1/C=C/C(=O)c1ccc(NC(=O)c2cccs2)cc1	-33	-24	23	-70	99*	95*	59*
CC(C)c1ccc(CCNC(=O)CCNC(=O)c2ccc(Br)cc2)cc1	1	1	x	-28	19	x	x
COc1cc(/C=C/C(=O)c2ccc3c(c2)OCCO3)cc(OC)c1OC	31	18	-21	-14	67*	46*	66*
O=[N+]([O-])c1ccc(Sc2nnnn2-c2ccccc2)nc1	29	39	x	-86	61*	47*	79*
CCOc1ccc(-n2c(SCC(=O)Nc3nccs3)nc3c(c2=O)SCC3)cc1	2	-2	17	6	59*	17	x
CC(C)(C)OC(=O)NC1CCN(S(=O)(=O)c2ccc3c(c2)OCCO3)CC1	-1	20	x	-7	10	x	x
O=C(Nc1ncc(S(=O)(=O)c2ccc([N+](=O)[O-])cc2)s1)c1cccnc1	5	-11	-2	-4	7	x	x
COc1ccc(Cc2nnc(SCc3ccc([N+](=O)[O-])cc3)o2)cc1	-8	1	-18	-1	60*	61*	29
COc1ccc(Cc2nc3c4c(ncn3n2)Oc2c(ccc3ccccc23)C4c2ccc(OC)c(OC)c2)cc1 (centres undefined)	5	-7	-2	-31	13	x	x
O=C(N/N=C/c1ccc([N+](=O)[O-])o1)C1CC1	-11	2	8	-3	12	x	x
CC(=O)Nc1ccc(C(=O)OCC(=O)N(c2ccccc2)C2CCS(=O)(=O)C2)cc1 (centres undefined)	-2	6	1	1	2	x	x

From PubChem BioAssay
